Records with an inconclusive call do not appear. The source made the active and inactive calls. Calls come from the whole dose curve; as a rule, active = well fitted inhibition curve with a large enough effect; inconclusive = small, poorly fitted or top-dose-only effect; inactive = flat fitted curve, though single readings scatter.
Tests used:
[1] = qHTS profiling for inhibitors of Plasmodium falciparum proliferation (AID 504749);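 note: 0% = DMSO vehicle and full inhibition = artemisinin control; nearly all actives have a fitted effect of over 60% in size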; settings: P. falciparum in erythrocytes, SYBR Green DNA, 72 h
Method in brief: (§1)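 Parasite proliferation within erythrocytes, 72 h exposure. Endpoint: SYBR Green I fluorescence after overnight lysis at room temperature. Controls: 0.29 uM artemisinin, DMSO.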

3D7 = assay: as above; settings: P. falciparum in erythrocytes, SYBR Green DNA, 72 h; series mostly up to 28.7 µM
Method in brief: as §1

7G8 = assay: as above; settings: P. falciparum in erythrocytes, SYBR Green DNA, 72 h; series mostly up to 28.7 µM
Method in brief: as §1

AA1029 = assay: as above; settings: P. falciparum in erythrocytes, SYBR Green DNA, 72 h; series mostly up to 28.7 µM
Method in brief: as §1

AS120 = assay: as above; settings: P. falciparum in erythrocytes, SYBR Green DNA, 72 h; series mostly up to 28.7 µM
Method in brief: as §1

ATS189 = assay: as above; settings: P. falciparum in erythrocytes, SYBR Green DNA, 72 h; series mostly up to 28.7 µM
Method in brief: as §1

ATS95 = assay: as above; settings: P. falciparum in erythrocytes, SYBR Green DNA, 72 h; series mostly up to 28.7 µM
Method in brief: as §1

C2A = assay: as above; settings: P. falciparum in erythrocytes, SYBR Green DNA, 72 h; series mostly up to 28.7 µM
Method in brief: as §1

CP185 = assay: as above; settings: P. falciparum in erythrocytes, SYBR Green DNA, 72 h; series mostly up to 28.7 µM
Method in brief: as §1

CP191 = assay: as above; settings: P. falciparum in erythrocytes, SYBR Green DNA, 72 h; series mostly up to 28.7 µM
Method in brief: as §1

CP192 = assay: as above; settings: P. falciparum in erythrocytes, SYBR Green DNA, 72 h; series mostly up to 28.7 µM
Method in brief: as §1

CP194 = assay: as above; settings: P. falciparum in erythrocytes, SYBR Green DNA, 72 h; series mostly up to 28.7 µM
Method in brief: as §1

CP201 = assay: as above; settings: P. falciparum in erythrocytes, SYBR Green DNA, 72 h; series mostly up to 28.7 µM
Method in brief: as §1

CP203 = assay: as above; settings: P. falciparum in erythrocytes, SYBR Green DNA, 72 h; series mostly up to 28.7 µM
Method in brief: as §1

CP211 = assay: as above; settings: P. falciparum in erythrocytes, SYBR Green DNA, 72 h; series mostly up to 28.7 µM
Method in brief: as §1

CP215 = assay: as above; settings: P. falciparum in erythrocytes, SYBR Green DNA, 72 h; series mostly up to 28.7 µM
Method in brief: as §1

[2] = at 28.7 µM (top of the series), parasite line A
[3] = at 28.7 µM (top of the series), parasite line B

N[C@@H](Cc1ccc(O)cc1)C(=O)O
inactive: activity, negative = inhibition [1, 2] 13.6% | activity, negative = inhibition [1, 3] 10.5% | Potency (3D7) | Potency (7G8) | Potency (AA1029) | Potency (AS120) | Potency (ATS189) | Potency (ATS95) | Potency (C2A) | Potency (CP185) | outcome (CP191) | outcome (CP192) | outcome (CP194) | outcome (CP201) | Potency (CP203) | outcome (CP211) | Potency (CP215)

CC(O)CCCCn1c(=O)c2c(ncn2C)n(C)c1=O (stereo not given)
inactive: activity, negative = inhibition [1, 2] 9.1% | activity, negative = inhibition [1, 3] 4.96% | Potency (3D7) | Potency (7G8) | Potency (AA1029) | Potency (AS120) | Potency (ATS189) | Potency (ATS95) | Potency (C2A) | Potency (CP185) | outcome (CP191) | outcome (CP192) | outcome (CP194) | outcome (CP201) | Potency (CP203) | outcome (CP211) | Potency (CP215)

CCOc1ccc(C(=O)OCCN(CC)CC)cc1
inactive: activity, negative = inhibition [1, 2] 11.5% | activity, negative = inhibition [1, 3] 3.64% | Potency (3D7) | Potency (7G8) | Potency (AA1029) | Potency (AS120) | Potency (ATS189) | Potency (ATS95) | Potency (C2A) | Potency (CP185) | outcome (CP191) | outcome (CP192) | outcome (CP194) | outcome (CP201) | Potency (CP203) | outcome (CP211) | Potency (CP215)

Cc1c(C)c2c(c(C)c1OC(=O)c1cccnc1)CC[C@@](C)(CCC[C@H](C)CCC[C@H](C)CCCC(C)C)O2
inactive: activity, negative = inhibition [1, 2] -3.82% | activity, negative = inhibition [1, 3] -2.45% | Potency (3D7) | Potency (7G8) | Potency (AA1029) | Potency (AS120) | Potency (ATS189) | Potency (ATS95) | Potency (C2A) | Potency (CP185) | outcome (CP191) | outcome (CP192) | outcome (CP194) | outcome (CP201) | Potency (CP203) | outcome (CP211) | Potency (CP215)

NC(N)=NCCN1CCCCCCC1
inactive: activity, negative = inhibition ([1]; at 12.8 µM (top of the series), parasite line A) 4.56% | activity, negative = inhibition ([1]; at 12.8 µM (top of the series), parasite line B) 10.2% | Potency (3D7) | Potency (7G8) | Potency (AA1029) | Potency (AS120) | Potency (ATS189) | Potency (ATS95) | Potency (C2A) | Potency (CP185) | outcome (CP191) | outcome (CP192) | outcome (CP194) | outcome (CP201) | outcome (CP211)

CCCCCCCCCCCCCCCCN
inactive: activity, negative = inhibition [1, 2] 0.565% | activity, negative = inhibition [1, 3] 3.84% | Potency (3D7) | Potency (7G8) | Potency (AA1029) | Potency (AS120) | Potency (ATS189) | Potency (ATS95) | Potency (C2A) | Potency (CP185) | outcome (CP191) | outcome (CP192) | outcome (CP194) | outcome (CP201) | Potency (CP203) | outcome (CP211) | Potency (CP215)

CC(C(=O)O)c1ccc2c(c1)Cc1cccnc1O2 (stereo not given)
inactive: activity, negative = inhibition [1, 2] 5.68% | activity, negative = inhibition [1, 3] -1.86% | Potency (3D7) | Potency (7G8) | Potency (AA1029) | Potency (AS120) | Potency (ATS189) | Potency (ATS95) | Potency (C2A) | Potency (CP185) | outcome (CP191) | outcome (CP192) | outcome (CP194) | outcome (CP201) | Potency (CP203) | outcome (CP211) | Potency (CP215)

CC(CSC(=O)c1ccccc1)C(=O)N1C[C@@H](Sc2ccccc2)C[C@H]1C(=O)O (stereo not given in full)
inactive: activity, negative = inhibition [1, 2] 13% | activity, negative = inhibition [1, 3] 2.24% | Potency (3D7) | Potency (7G8) | Potency (AA1029) | Potency (AS120) | Potency (ATS189) | Potency (ATS95) | Potency (C2A) | Potency (CP185) | outcome (CP191) | outcome (CP192) | outcome (CP194) | outcome (CP201) | Potency (CP203) | outcome (CP211) | Potency (CP215)

Cc1c(N(C)C)c(=O)n(-c2ccccc2)n1C
inactive: activity, negative = inhibition [1, 2] 13.7% | activity, negative = inhibition [1, 3] 18.1% | Potency (3D7) | Potency (7G8) | Potency (AA1029) | Potency (AS120) | Potency (ATS189) | Potency (ATS95) | Potency (C2A) | Potency (CP185) | outcome (CP191) | outcome (CP192) | outcome (CP194) | outcome (CP201) | Potency (CP203) | outcome (CP211) | Potency (CP215)

O=C(O)CCCc1ccccc1
inactive: activity, negative = inhibition [1, 2] 3.34% | activity, negative = inhibition [1, 3] -0.114% | Potency (3D7) | Potency (7G8) | Potency (AA1029) | Potency (AS120) | Potency (ATS189) | Potency (ATS95) | Potency (C2A) | Potency (CP185) | outcome (CP191) | outcome (CP192) | outcome (CP194) | outcome (CP201) | outcome (CP211) | Potency (CP215)

OCc1ccc(Cl)cc1Cl
inactive: activity, negative = inhibition [1, 2] -3.83% | activity, negative = inhibition [1, 3] -17.4% | Potency (3D7) | Potency (7G8) | Potency (AA1029) | Potency (AS120) | Potency (ATS189) | Potency (ATS95) | Potency (C2A) | Potency (CP185) | outcome (CP191) | outcome (CP192) | outcome (CP194) | outcome (CP201) | outcome (CP211) | Potency (CP215)

CC[N+](CC)(CC(=O)Nc1c(C)cccc1C)Cc1ccccc1
inactive: activity, negative = inhibition [1, 2] 15.1% | activity, negative = inhibition [1, 3] 8.11% | Potency (3D7) | Potency (7G8) | Potency (AA1029) | Potency (AS120) | Potency (ATS189) | Potency (ATS95) | Potency (C2A) | Potency (CP185) | outcome (CP191) | outcome (CP192) | outcome (CP194) | outcome (CP201) | outcome (CP211) | Potency (CP215)

CCCCCC(N)=O
inactive: activity, negative = inhibition [1, 2] 6.64% | activity, negative = inhibition [1, 3] 8.74% | Potency (3D7) | Potency (7G8) | Potency (AA1029) | Potency (AS120) | Potency (ATS189) | Potency (ATS95) | Potency (C2A) | Potency (CP185) | outcome (CP191) | outcome (CP192) | outcome (CP194) | outcome (CP201) | outcome (CP211) | Potency (CP215)

— PubChem BioAssay (NCATS)
